An excerpt weighted towards active compounds, which were near 2.4% of everything screened.
S1P3 antag – S1P3 (human) receptor antagonism. CHO S1P3 NFAT-BLA reporter, FRET fluorescence, antagonist mode. inhibition, % at 4.98 µM. 170,000 tested, 0.27% active. Q99500. AID 485;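 active = inhibition above the plate cutoff, the mean inhibition of test wells on that plate plus 3 SD, cut at about 28% in these data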;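 also: cells challenged with S1P at its EC80 of 0.8 µM; blue over green emission ratio from cleaved BLA substrate after 4 h stimulation; 0% = S1P-stimulated wells and 100% = unstimulated DMSO-only wells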
Target sequence (Q99500 whole entry, looked up): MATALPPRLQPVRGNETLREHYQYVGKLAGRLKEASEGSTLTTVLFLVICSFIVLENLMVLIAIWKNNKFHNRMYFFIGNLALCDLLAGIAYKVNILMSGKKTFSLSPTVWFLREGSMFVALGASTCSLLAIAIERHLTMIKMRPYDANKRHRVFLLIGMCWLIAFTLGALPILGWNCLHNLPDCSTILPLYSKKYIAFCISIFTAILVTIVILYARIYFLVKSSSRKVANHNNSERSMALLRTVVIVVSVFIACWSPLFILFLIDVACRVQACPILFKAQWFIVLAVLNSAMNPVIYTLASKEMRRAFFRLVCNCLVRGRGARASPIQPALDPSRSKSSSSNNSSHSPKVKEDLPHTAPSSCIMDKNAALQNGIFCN
S1P4 ag – activates the human S1P4 receptor; AID 1509; O95977; 220,000 tested, 0.35% active; S1P4-expressing cell line, agonist reporter assay; activation, % at 4.98 µM; in the data active = activation above about 11%;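 also: 0% = DMSO vehicle and 100% = reference agonist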
PGE2 EP2 inh – inhibitors of human EP2 prostaglandin E2 receptor; P43116; C6 glioma cells expressing human EP2, cAMP TR-FRET; cells stimulated with saturating PGE2; inhibition, % at 25 µM; 260,000 tested, 0.52% active;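 active = percent inhibition above 40 after rounding to a whole number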;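 also: rat C6 glioma host cells with rolipram phosphodiesterase inhibitor present; the protocol text gives 20 µM as final concentration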
Insulin prom inh – TRM-6 insulin promoter activity inhibition | TRM-6 cells (human fetal islet line), insulin promoter-eGFP reporter, imaging; reporter expression induced with tamoxifen | inhibition, % at 2 µM | 130,000 tested, 0.9% active | AID 1273;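 active = inhibition above the mean plus 3 SD, with well images judged a real hit on visual review, cut at about 60% in these data, passing the limit was not always enough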
EP2 modulator – modulates human prostaglandin E2 receptor EP2 signaling | EP2-expressing cells, cAMP HTRF FRET, PGE2 co-stimulation | 260,000 tested, 0.83% active | induction, % at 25 µM | P43116;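 active = compounds whose cAMP rise, as percent of the full-agonist control response, exceeds 60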;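 also: rat C6 glioma line stably carrying human EP2 under a CMV promoter; the protocol text gives 20 µM as final concentration; 100% = response of wells given 1 µM PGE2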
S1P4 antagonist – human S1P4 receptor antagonism; O95977; S1P4-expressing cells, antagonist mode, reporter read-out; inhibition, % at 4.98 µM; 220,000 tested, 0.26% active; AID 1510; in the data active = inhibition above about 29%;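 also: 0% = wells stimulated with agonist and 100% = vehicle wells without agonist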
EP2 cAMP induct – EP2 receptor cAMP induction, counter-screens negative | 1,300 tested, 47% active | calls only at 20 µM (by protocol) | shares compounds with EP2 modulator | C6 glioma EP2 cells, cAMP HTRF induction; plus low (about EC15) PGE2 agonist;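 active = cAMP induction above 50% in the main assay while under 30% in all four parallel counter assays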;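 also: rat C6 glioma cells stably expressing human EP2 receptor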
An asterisk follows results filed as active; i = inactive; . = no result shown; + = active, no number.

SMILES | S1P3 antag | S1P4 ag | PGE2 EP2 inh | Insulin prom inh | EP2 modulator | S1P4 antagonist | EP2 cAMP induct
Cc1ccc(C(=O)OCC(=O)Nc2ccccc2Sc2ccccc2)cc1C | -9.5 | -0.6 | 7.4 | 35.1 | 68.5* | -16.7 | +
CCOC(=O)C1=C(N)OC2=C(C(=O)CC(C)(C)C2)C1c1ccc(CC)s1 (stereo unspecified) | -14.4 | 0.6 | 15.3 | 0.0 | 72.8* | -0.8 | +
O=C(O)C1CCc2sc3[nH]c(=S)n(-c4ccccc4)c(=O)c3c21 (stereo unspecified) | -5.3 | 0.5 | 9.3 | . | 27.3 | 10.0 | .
COc1ccc(N=c2oc3ccc(Br)cc3cc2C(=O)NCC2CCCO2)cc1OC (stereo unspecified) | . | . | 7.1 | . | -27.4 | . | .
CCCCOC(=O)Sc1nc2ccccc2o1 | -39.5 | 1.3 | 14.1 | -118.2 | 71.1* | -16.2 | i
C=CCCN(C(C(=O)OC)C(C)C)S(=O)(=O)c1ccccc1Br (stereo unspecified) | . | . | 5.3 | . | 44.2 | . | .
CCN(CC)P(=O)(Nc1ccccc1Br)c1ccc(N(C)C)cc1NC(=O)c1ccco1 (stereo unspecified) | -6.5 | -1.5 | 5.2 | -57.1 | 65.9* | -14.1 | i
O=C(O)/C=C/C(O)c1ccc(Cl)cc1 (stereo unspecified) | . | . | 13.2 | . | 79.3* | . | i
CN(Cc1cccs1)c1nc(-c2cccnc2)nc2ccccc12 | 7.5 | 2.5 | 4.0 | 18.2 | 74.0* | -0.6 | +
COc1cc(C2/C(=C(/O)c3ccccc3)C(=O)C(=O)N2CCN2CCOCC2)ccc1O (stereo unspecified) | . | . | 9.1 | . | 13.6 | . | .
CCOC(=O)c1ccc(S(=O)(=O)Nc2cc3c(cc2C(C)=O)OCO3)cc1 | . | . | 4.8 | . | -61.1 | . | .
CCOc1ccc2nc(NC(=O)Nc3ccccc3)sc2c1 | . | 0.3 | 7.4 | 36.7 | -1.6 | 0.8 | .
C=CCCC1(C)NNc2nc(=O)c(C)nn21 (stereo unspecified) | . | . | 8.4 | . | -10.6 | . | .
Cc1cc(C)nc(/N=C(\N)Nc2ccc([N+](=O)[O-])cc2)n1 | -18.2 | 0.1 | 17.3 | -20.7 | -67.5 | -5.1 | .
CCCCn1c(-c2csc3c2CCCC3)n[nH]c1=S | . | 1.4 | 1.5 | 0.0 | 54.8 | -11.1 | i
Cc1ccc(O)c(N=Cc2cc(Cc3ccccc3)cc([N+](=O)[O-])c2O)c1 | -18.0 | 0.2 | 5.6 | . | 68.6* | -5.0 | i
O=C(Nc1cccc(Br)c1)c1ccc2nc(N3C(=O)CCC3=O)sc2c1 | . | 0.9 | 11.6 | 17.1 | -36.0 | 0.0 | .
COCCNC(=O)CN1N=C(c2ccc(OC)cc2)Cn2c(cc3ccccc32)C1=O | . | . | . | . | -12.7 | . | .
O=C(c1ccco1)N(Cc1cccc([N+](=O)[O-])c1)c1ccc(Br)cc1 | 0.8 | -0.6 | 2.4 | . | 66.0* | -3.3 | +
O=C1C2C3c4ccccc4C(c4ccccc43)C2c2nc3ccccc3n21 (stereo unspecified) | . | 1.1 | 13.0 | 7.7 | 74.0* | 6.4 | +
Cc1nc2ccccn2c1C(=O)CSc1ccc(Cl)cc1Cl | . | 1.6 | 10.2 | 36.4 | 69.6* | 1.8 | i
O=C1C2C(c3ccccc3)C=CC(c3ccccc3)C2C(=O)N1c1ccncc1 (stereo unspecified) | . | -2.4 | 1.1 | 23.3 | 64.9* | -12.2 | i
CCOC(=O)c1c(C2COc3ccccc3O2)csc1N (stereo unspecified) | 2.0 | 3.0 | 8.3 | 13.5 | 70.2* | 5.4 | +
CC(C)(C)NC(=O)C(c1ccco1)N(C(=O)c1csnn1)c1ccccc1Cl (stereo unspecified) | . | . | 16.6 | . | 28.8 | . | .
CC(C)CCCC(C)[C@H]1CCC2C3CC[C@H]4CC(=O)CC[C@]4(C)C3CC[C@@]21C (stereo partly specified) | . | . | 12.6 | . | 13.7 | . | .
SMILES | S1P3 antag | S1P4 ag | PGE2 EP2 inh | Insulin prom inh | EP2 modulator | S1P4 antagonist | EP2 cAMP induct
O=C(CN1C(=O)[C@@H]2CCCN2C(=O)c2ccccc21)N1CCCc2ccccc21 | . | . | 3.8 | . | -31.6 | . | .
COc1ccc(CN(Cc2cccc(C)n2)CC2CCCO2)c(OC)c1 (stereo unspecified) | . | . | 8.6 | . | -2.2 | . | .
CCC(C)(C)n1nnnc1C(C(C)C)N(Cc1cc2cc(OC)ccc2[nH]c1=O)C1CCCC1 (stereo unspecified) | . | . | 15.3 | . | 43.1 | . | .
Cc1ccc2oc(=O)n(CC(=O)NCCCc3ccccn3)c2c1 | . | . | 8.5 | . | -48.0 | . | .
CCCCOc1ccc(-c2c(C(=O)Nc3ccccc3)c(C)[nH]c(=S)c2C#N)cc1 | 1.7 | 1.1 | 19.2 | . | 72.8* | -2.2 | i
O=C(Nc1ccccc1-c1nc2ccccc2s1)c1ccc(Br)o1 | . | -2.7 | 12.6 | . | 77.6* | -13.8 | +

Screening data from PubChem BioAssay.
